Here are results for eleven compounds from ChEMBL document CHEMBL3988442, “University of Dundee, Small-Polar-MMV Screening Library” (2021).

Holding throughout (set-up): scale not given: direction of the effect not stated beside the values
For test [1], the target named is Protein translocase subunit SecA (Escherichia coli (strain K12)) (UniProt P10408). Nature of the test: Assay to Identify E. coli SecA ATPase Inhibitors. The format is functional. The conditions noted are these: 30 µM.
In test [2] the target is T1, Ubiquitin-activating enzyme e1, putative (Leishmania donovani (strain BPK282A1)) (UniProt E9BSI1).
T1 sequence (whole entry): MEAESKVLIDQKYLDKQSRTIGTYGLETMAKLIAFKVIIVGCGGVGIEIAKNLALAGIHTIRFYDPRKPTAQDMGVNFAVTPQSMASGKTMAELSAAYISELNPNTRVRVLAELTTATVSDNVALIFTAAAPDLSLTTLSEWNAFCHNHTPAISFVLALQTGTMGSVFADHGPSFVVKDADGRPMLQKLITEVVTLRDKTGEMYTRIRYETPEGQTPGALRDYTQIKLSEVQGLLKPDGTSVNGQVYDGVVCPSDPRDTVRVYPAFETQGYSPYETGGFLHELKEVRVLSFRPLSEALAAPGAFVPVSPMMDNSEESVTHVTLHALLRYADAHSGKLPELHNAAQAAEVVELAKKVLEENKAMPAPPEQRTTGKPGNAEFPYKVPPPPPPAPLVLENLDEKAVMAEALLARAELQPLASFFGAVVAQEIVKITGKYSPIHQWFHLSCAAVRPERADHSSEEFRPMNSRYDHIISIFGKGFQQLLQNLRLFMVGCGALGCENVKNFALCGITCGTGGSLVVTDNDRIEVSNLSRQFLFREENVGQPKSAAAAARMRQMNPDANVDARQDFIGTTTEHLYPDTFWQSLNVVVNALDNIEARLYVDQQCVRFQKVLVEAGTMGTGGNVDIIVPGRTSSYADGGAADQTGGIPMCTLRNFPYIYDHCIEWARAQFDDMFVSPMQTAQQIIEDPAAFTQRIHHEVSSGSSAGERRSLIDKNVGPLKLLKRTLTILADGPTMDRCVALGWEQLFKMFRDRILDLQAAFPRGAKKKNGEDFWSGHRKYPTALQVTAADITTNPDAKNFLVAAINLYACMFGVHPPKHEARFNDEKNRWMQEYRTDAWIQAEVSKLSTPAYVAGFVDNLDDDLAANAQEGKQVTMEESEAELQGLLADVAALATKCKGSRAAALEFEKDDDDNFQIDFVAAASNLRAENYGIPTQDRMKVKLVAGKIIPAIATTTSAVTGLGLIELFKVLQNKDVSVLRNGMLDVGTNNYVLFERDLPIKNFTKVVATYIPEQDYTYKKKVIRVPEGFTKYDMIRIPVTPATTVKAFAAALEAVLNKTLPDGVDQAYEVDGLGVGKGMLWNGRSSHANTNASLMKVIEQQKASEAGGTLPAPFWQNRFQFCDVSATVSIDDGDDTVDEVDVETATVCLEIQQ
Nature of the test: Leishmania donovani Ubiquitin Activating Enzyme (LdE1). The format is functional. Particulars: 30 µM.

The target of test [3] is AMP-activated protein kinase, AMPK (Homo sapiens) (UniProt P54646+O43741+P54619+Q9UGJ0+Q9Y478+Q13131+Q9UGI9). Nature of the test: AMP-dependent Kinase enzyme assay. An in vitro enzyme assay that detects ADP turnover that is directly proportional to AMPK activity. This uses naive AMPK that is activated during the assay with MK-8722. The conditions noted are these: 30 µM. The format is functional.

The target in test [4] is Sialic acid-binding Ig-like lectin 9 (Homo sapiens) (UniProt Q9Y336). Description: Hs-Siglec9 ALPHAscreen SOP 20170721. The conditions noted are these: 10 µM. (Bead proximity is the source of the signal in Alpha formats.)
Test [5] has as its system Trypanosoma cruzi. Description: Trypanosoma cruzi phosphomannomutase and mannose-1-phosphate guanylyltransferase assay. The conditions noted are these: 10 µM. It is filed as functional.
The target of test [6] is T2, Arginase-2, mitochondrial (Homo sapiens) (UniProt P78540).
T2 sequence (whole entry): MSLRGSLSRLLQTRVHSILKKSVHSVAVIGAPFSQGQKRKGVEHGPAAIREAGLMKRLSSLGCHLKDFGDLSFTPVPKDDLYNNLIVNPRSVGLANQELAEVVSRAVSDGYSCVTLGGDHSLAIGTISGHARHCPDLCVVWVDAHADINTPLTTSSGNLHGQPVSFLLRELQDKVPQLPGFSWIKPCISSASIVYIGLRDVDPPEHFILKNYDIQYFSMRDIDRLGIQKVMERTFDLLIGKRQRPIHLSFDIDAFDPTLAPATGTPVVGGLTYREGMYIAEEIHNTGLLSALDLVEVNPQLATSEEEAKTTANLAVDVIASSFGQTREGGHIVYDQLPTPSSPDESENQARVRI
Nature of the test: in vitro enzyme assay to detect the production of urea directly proportional to the activity of Arginase II. Further: in the data most compounds retested in dose-response had high values. The format is functional. The conditions noted are these: 33.3 µM.

Test [7] addresses T3, Proteasome subunit beta (Trypanosoma cruzi) (UniProt O96673).
T3 sequence (whole entry): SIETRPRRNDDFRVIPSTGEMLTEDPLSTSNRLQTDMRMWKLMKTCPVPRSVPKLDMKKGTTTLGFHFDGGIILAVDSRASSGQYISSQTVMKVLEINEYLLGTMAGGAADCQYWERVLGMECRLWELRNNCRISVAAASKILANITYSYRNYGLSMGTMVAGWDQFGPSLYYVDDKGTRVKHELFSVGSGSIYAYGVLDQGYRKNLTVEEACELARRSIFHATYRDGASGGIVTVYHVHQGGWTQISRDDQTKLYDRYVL
Nature of the test: Trypanosoma cruzi proteasome chymotrypsin-like activity (TcProtChymo) assay. Further: in the data most compounds retested in dose-response had high values. It is filed as functional. Particulars: 9.37 µM.

The species entered for test [8] is Homo sapiens. Description: To identify inhibition of the IFN signalling (Jak-Stat) pathway via expression of an eGFP reporter gene under the control of an IFN-stimulated response element (ISRE) containing MxA promoter. It is filed as functional. Particulars: 30 µM. In general terms: Reporter assays use an easily measured gene product as a stand-in for the process of interest.

Test [9] has as its target T4, Tyrosyl-tRNA synthetase, putative (Trypanosoma cruzi (strain CL Brener)) (UniProt Q4DSP6).
T4 sequence (whole entry): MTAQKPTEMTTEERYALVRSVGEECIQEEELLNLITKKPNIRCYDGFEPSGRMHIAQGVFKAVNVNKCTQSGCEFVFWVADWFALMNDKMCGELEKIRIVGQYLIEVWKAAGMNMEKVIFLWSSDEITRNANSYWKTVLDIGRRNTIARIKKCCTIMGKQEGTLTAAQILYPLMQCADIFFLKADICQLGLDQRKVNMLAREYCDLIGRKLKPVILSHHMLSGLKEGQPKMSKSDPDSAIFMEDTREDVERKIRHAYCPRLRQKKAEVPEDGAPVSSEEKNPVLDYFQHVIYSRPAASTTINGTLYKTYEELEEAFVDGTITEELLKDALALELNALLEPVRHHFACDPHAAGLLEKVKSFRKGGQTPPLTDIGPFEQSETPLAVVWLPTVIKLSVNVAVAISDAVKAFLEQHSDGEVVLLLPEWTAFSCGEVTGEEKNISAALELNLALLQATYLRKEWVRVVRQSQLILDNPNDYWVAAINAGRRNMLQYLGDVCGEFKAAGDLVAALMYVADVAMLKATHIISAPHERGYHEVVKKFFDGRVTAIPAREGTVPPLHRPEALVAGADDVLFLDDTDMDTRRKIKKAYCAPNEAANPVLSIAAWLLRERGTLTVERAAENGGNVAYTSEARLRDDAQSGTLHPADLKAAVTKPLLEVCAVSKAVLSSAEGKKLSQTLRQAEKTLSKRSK
Description: Trypanosoma cruzi tyrosyl tRNA synthetase (TcYRS) _High Tyrosine SOP. Further: in the data most compounds retested in dose-response had high values. Particulars: 30 µM. It is filed as functional.

The target in test [10] is T4, Tyrosyl-tRNA synthetase, putative (Trypanosoma cruzi (strain CL Brener)). Nature of the test: Trypanosoma cruzi tyrosyl tRNA synthetase (TcYRS) SOP. Particulars: 30 µM. It is filed as functional.
Test [11] addresses Chromo domain-containing protein 1 (Saccharomyces cerevisiae (strain ATCC 204508 / S288c) (Baker's yeast)) (UniProt P32657). Description: ScCHD-1 Enzyme Inhibition Assay. Further: in the data most compounds retested in dose-response had high values. Particulars: 30 µM. The format is functional.

For some of these results: Potency and affinity values are given separately.

Chain of Sialic acid-binding Ig-like lectin 9 (Homo sapiens) (Q9Y336 whole entry): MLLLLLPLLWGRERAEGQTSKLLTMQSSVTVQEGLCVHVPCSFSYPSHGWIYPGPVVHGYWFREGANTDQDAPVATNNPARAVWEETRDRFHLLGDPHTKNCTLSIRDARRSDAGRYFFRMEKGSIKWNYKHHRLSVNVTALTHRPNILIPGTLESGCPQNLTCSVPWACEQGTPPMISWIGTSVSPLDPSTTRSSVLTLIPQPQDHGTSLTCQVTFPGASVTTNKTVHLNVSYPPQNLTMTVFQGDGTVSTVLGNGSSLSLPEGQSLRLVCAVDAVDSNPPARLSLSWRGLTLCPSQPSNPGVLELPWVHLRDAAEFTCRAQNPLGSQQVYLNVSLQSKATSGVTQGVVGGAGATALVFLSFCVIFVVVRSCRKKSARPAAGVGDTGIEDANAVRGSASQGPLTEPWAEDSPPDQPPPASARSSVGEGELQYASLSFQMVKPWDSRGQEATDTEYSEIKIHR
Chain of Chromo domain-containing protein 1 (Saccharomyces cerevisiae (strain ATCC 204508 / S288c) (Baker's yeast)) (P32657 whole entry, the tested form may be a part): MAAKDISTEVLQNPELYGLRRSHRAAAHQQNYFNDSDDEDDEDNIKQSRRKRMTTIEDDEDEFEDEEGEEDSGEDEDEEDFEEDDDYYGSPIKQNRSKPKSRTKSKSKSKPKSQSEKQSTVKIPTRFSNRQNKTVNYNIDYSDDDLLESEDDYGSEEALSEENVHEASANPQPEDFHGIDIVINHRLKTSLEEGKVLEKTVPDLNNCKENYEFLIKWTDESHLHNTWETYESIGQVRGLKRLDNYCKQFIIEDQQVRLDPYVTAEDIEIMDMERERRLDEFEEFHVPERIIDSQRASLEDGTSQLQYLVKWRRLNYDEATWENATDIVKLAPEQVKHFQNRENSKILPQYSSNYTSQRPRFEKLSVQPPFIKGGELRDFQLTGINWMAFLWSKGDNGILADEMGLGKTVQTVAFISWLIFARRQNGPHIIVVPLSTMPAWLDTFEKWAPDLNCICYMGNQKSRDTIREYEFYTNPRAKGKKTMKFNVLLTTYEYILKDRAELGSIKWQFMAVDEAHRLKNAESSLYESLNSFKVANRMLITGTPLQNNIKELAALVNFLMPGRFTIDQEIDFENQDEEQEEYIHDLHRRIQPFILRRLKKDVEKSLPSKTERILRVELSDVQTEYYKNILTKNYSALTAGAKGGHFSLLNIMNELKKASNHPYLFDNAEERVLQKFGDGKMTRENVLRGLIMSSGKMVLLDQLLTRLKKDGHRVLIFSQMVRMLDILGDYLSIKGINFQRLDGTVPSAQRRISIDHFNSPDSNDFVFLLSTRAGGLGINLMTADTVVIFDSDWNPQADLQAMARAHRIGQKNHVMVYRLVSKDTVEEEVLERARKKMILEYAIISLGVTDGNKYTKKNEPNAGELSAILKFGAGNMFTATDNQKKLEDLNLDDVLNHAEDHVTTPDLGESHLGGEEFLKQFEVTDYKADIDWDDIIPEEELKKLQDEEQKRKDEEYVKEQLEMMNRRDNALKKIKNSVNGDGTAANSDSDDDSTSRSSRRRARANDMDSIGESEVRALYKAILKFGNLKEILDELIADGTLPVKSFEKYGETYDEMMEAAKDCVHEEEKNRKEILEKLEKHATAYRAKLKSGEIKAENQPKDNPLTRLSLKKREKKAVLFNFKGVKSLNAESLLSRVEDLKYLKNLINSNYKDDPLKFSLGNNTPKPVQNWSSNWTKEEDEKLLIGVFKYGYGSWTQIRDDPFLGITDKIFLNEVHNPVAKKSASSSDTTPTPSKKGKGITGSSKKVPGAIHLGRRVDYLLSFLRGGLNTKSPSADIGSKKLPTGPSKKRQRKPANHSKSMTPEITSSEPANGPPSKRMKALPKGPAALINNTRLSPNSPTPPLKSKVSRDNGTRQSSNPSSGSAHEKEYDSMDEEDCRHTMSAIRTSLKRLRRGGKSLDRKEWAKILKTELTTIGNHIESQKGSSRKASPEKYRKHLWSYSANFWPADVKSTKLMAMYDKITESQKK
Chain of Protein translocase subunit SecA (Escherichia coli (strain K12)) (P10408 whole entry): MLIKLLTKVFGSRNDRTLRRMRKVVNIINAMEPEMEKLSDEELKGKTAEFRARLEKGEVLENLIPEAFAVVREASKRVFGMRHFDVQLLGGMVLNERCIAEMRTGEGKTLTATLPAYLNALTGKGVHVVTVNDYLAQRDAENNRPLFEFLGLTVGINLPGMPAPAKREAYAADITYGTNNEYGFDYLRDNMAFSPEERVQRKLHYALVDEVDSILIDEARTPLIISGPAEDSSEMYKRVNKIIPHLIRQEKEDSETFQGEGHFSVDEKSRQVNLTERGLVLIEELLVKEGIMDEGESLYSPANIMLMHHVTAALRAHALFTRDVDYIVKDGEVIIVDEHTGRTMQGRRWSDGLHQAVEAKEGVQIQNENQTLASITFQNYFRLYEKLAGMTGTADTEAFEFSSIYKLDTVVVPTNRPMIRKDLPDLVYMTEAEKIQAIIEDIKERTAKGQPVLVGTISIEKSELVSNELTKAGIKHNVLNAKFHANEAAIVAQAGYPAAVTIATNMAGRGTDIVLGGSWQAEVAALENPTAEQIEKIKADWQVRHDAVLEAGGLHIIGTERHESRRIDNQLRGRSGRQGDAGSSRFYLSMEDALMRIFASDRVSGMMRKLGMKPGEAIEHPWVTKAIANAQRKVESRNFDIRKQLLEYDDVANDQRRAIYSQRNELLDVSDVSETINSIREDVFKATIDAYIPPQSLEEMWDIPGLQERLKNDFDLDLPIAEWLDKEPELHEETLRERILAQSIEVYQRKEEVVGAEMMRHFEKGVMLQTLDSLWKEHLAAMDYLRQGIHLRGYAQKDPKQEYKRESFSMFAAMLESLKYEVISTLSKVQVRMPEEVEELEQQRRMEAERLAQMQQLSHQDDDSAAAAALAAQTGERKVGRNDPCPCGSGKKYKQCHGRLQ

As to `CCc1nc(C2CCCN(C(=O)c3cn(C)nc3C)C2)no1` (stereo unspecified), the Percent Effect is -2.94% in test [1]; 5.41% in test [2]; -8.22% in test [3]; 13.8% in [4]; 7.89% in [5]; 0.185% in test [6]. Besides, the Percent Effect worked out at 5.57% in test [7]; 9% in test [8]; 3.96% in [9]; 13.4% in [10]; 65.5% in test [11].
For `CCC1CN(CCNC(C)=O)CCN1CCOC` (stereo unspecified), the Percent Effect was -0.705% in test [1]; 16.2% in test [2]; -10.5% in test [3]; -8.99% in [4]; -2.74% in test [5]; -4.81% in test [6]. Further, the Percent Effect in test [7] is 18.2%; in [8], 5.73%; in [9], 7.39%; in test [10], 13.6%; in test [11], -5.61%.
Regarding `CCOC(=O)[C@]12CCCN(Cc3nccs3)C[C@H]1CN(CCN(C)C)C2`, the Percent Effect was -2.1% in test [1]; 13% in test [2]; 1.26% in test [3]; -3.57% in [4]; -0.493% in test [5]; 7.1% in [6]. Besides, the Percent Effect in test [7] was 16.2%; in [8], 8.87%; in [9], 2.12%; in test [10], 8.97%; in [11], -10.9%.
With `Cc1ccc(CNC(=O)NCCCn2nc3ccccn3c2=O)s1`, the Percent Effect in test [1] is -7.23%; in test [2] it was 16.2%; in [3], -11%; in test [4], 15.3%; in [5], 6.89%; in test [6], -18.8%. Moreover, the Percent Effect is 5.95% in test [7]; 7.36% in test [8]; 6.4% in test [9]; -70.4% in test [10]; -16.6% in [11].
For `Cc1cc(C)c(OCC(=O)NS(=O)(=O)c2cccnc2)c(C)c1`, the Percent Effect in [1] was -3.5%; in test [2], 21.1%; in test [3], -5.54%; in test [4], 1.96%; in test [5], 3.95%; in test [6] it was -0.766%. In addition, the Percent Effect in [7] was 16%; in test [8], 6.77%; in test [9], 10.3%; in test [10], 24.4%; in test [11], -14%.
For `CN(C)C(=O)CCCNC(=O)C(c1cccc(F)c1)N(C)C` (stereo unspecified), the Percent Effect was 0.633% in test [1]; 13.5% in [2]; -10.5% in test [3]; 5.14% in test [4]; 5.41% in [5]; -1.43% in test [6]. The Percent Effect was 11.7% in [7]; 24.9% in test [8]; 10.1% in test [9]; 12.2% in [10]; -1.94% in test [11].
`CCN1CCCC1CN(CCN(C)C)S(=O)(=O)c1ccc(C#N)cc1` (stereo unspecified): the Percent Effect was -3.88% in test [1]; 5.48% in test [2]; -10.9% in test [3]; 21.3% in [4]; 4.5% in [5]; 0.909% in [6]. In addition, the Percent Effect in test [7] is 3.73%; in [8], 3.29%; in [9], 4.3%; in test [10] it was 15%; in test [11], -5.33%.
As for `N#Cc1cc(NC(=O)C2CC=CC2)ccc1N1CCC(O)CC1`, the Percent Effect in test [1] was -3.63%; in test [2] it was 2.7%; in [3] it was -2.38%; in [4], 4.36%; in test [5], -0.193%; in [6], 1.91%. Besides, the Percent Effect in test [7] is 7.41%; in [8], 0.178%; in test [9] it was 2.65%; in test [10] it was 7.32%; in test [11], -2.26%.
Turning to `Cc1nc(C)n(CC2CCCN2Cc2nc(C3CC3)no2)n1` (stereo unspecified), the Percent Effect is -1.33% in [1]; 2.63% in test [2]; -3.31% in test [3]; -2.5% in test [4]; 4.32% in [5]; -3.83% in [6]. For the same compound, the Percent Effect in test [7] is 1.34%; in test [8], -15.7%; in [9] it was 2.45%; in test [10], 4.88%; in [11], -4.84%.
Regarding `Cc1nccc(N2CCC(=O)N(Cc3ccc(F)cc3)C(C(C)C)C2)n1` (stereo unspecified), the Percent Effect in test [1] was -2.94%; in test [2], 1.39%; in [3], 1.69%; in test [4] it was -1.4%; in test [5] it was -1.07%; in [6] it was -0.883%. In addition, the Percent Effect is 4.56% in test [7]; -6.54% in test [8]; 0% in [9]; 2.56% in test [10]; 1.68% in test [11].
As to `CCn1nccc1CNC(=O)C1CCCC1`, the Percent Effect in test [1] is 0.221%; in [2], 10.4%; in test [3], 2.62%; in test [4], 4.33%; in test [5] it was -7.38%; in test [6], 1.38%. In addition, the Percent Effect is 9.65% in test [7]; -1.06% in test [8]; 5.38% in test [9]; 16.1% in test [10]; -0.569% in test [11].
